From ChEMBL document CHEMBL1961873, “Compounds: GSK PKIS; Assays: Nanosyn kinase panel” (2012)

Tests used:
[1] = biological target: Sphingosine kinase 1 (Homo sapiens) (UniProt Q9NYA1); details: at 1 µM;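 also: mean SPHK1 inhibition value reported from the GSK PKIS kinase panel screen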
[2] = biological target: T1, Sphingosine kinase 2 (Homo sapiens) (UniProt Q9NRA0); details: at 0.1 µM
T1 sequence (whole entry): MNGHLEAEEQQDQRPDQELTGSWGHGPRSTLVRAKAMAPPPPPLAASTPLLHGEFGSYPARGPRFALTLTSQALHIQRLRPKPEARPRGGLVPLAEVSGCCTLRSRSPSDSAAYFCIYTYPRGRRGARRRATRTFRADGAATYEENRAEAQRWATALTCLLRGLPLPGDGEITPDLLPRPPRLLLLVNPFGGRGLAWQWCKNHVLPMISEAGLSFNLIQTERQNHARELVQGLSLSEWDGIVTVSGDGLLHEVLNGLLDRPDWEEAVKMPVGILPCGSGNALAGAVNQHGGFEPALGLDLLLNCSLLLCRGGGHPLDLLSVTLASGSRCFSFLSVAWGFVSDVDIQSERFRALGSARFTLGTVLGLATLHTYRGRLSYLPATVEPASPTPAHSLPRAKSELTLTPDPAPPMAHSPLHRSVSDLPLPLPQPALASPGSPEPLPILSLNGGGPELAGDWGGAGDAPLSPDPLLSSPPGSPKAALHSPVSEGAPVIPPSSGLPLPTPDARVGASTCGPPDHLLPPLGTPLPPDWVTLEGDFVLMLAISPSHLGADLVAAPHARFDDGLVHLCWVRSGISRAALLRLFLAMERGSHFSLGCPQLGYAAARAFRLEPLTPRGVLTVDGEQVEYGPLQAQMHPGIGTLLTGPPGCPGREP

[3] = biological target: T1, Sphingosine kinase 2 (Homo sapiens); details: at 1 µM
[4] = biological target: Casein kinase II subunit alpha (Homo sapiens) (UniProt P68400); details: at 0.1 µM
Sequence of Casein kinase II subunit alpha (Homo sapiens) (P68400 whole entry, looked up): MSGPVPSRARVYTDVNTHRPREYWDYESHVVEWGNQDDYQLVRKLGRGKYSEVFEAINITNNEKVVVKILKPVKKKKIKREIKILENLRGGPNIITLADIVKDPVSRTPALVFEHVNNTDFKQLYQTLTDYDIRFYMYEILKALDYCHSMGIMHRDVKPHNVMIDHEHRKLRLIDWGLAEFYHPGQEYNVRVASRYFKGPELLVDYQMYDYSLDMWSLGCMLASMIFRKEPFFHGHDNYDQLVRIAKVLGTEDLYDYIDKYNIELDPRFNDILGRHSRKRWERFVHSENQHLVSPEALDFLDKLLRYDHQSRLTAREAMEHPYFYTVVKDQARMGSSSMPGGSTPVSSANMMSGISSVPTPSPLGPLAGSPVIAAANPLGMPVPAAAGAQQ

[5] = biological target: Casein kinase II subunit alpha (Homo sapiens) (UniProt P68400); details: at 1 µM
[6] = biological target: T2, Inhibitor of nuclear factor kappa-B kinase subunit alpha (Homo sapiens) (UniProt O15111); details: at 0.1 µM
T2 sequence (whole entry): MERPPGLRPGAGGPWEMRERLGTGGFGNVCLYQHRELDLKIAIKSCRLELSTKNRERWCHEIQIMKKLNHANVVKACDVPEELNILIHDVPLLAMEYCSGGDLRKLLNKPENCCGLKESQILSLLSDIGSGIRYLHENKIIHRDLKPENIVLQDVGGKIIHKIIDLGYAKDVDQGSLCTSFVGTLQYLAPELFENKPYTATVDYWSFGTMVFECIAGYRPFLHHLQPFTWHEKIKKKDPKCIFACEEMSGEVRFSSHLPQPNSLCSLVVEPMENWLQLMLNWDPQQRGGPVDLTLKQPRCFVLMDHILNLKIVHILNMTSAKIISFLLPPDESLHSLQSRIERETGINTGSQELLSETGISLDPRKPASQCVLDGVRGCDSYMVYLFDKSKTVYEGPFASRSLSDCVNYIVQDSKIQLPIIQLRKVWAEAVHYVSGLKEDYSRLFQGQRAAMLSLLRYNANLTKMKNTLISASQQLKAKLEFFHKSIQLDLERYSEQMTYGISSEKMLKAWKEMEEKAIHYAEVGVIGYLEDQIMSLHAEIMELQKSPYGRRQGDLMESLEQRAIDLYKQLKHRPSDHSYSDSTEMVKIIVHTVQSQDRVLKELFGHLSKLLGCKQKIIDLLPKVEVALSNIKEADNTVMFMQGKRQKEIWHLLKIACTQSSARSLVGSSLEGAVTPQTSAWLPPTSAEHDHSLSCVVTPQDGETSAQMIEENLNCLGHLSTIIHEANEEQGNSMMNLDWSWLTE

[7] = biological target: T2, Inhibitor of nuclear factor kappa-B kinase subunit alpha (Homo sapiens); details: at 1 µM
[8] = biological target: T3, Inhibitor of nuclear factor kappa-B kinase subunit beta (Homo sapiens) (UniProt O14920); details: at 0.1 µM
T3 sequence (whole entry): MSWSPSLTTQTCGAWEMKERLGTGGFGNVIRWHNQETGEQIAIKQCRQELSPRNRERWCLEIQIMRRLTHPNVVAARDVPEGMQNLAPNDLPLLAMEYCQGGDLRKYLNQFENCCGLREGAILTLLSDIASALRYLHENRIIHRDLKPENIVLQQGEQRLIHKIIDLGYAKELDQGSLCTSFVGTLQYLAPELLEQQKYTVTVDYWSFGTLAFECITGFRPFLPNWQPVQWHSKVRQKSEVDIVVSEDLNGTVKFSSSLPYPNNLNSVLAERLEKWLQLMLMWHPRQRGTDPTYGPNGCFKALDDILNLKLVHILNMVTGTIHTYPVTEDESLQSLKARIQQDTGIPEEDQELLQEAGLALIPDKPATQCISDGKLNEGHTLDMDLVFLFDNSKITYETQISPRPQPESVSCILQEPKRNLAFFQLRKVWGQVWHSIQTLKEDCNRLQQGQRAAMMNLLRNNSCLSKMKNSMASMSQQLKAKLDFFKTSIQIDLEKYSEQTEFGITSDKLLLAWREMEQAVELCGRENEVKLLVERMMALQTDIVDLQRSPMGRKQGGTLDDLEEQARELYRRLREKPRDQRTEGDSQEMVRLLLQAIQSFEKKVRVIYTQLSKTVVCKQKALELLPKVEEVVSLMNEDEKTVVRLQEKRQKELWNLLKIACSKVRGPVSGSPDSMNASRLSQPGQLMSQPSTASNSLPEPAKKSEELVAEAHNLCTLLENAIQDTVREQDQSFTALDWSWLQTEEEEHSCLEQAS

[9] = biological target: T3, Inhibitor of nuclear factor kappa-B kinase subunit beta (Homo sapiens); details: at 1 µM
[10] = biological target: T4, Inhibitor of nuclear factor kappa-B kinase subunit epsilon (Homo sapiens) (UniProt Q14164); details: at 0.1 µM
T4 sequence (whole entry): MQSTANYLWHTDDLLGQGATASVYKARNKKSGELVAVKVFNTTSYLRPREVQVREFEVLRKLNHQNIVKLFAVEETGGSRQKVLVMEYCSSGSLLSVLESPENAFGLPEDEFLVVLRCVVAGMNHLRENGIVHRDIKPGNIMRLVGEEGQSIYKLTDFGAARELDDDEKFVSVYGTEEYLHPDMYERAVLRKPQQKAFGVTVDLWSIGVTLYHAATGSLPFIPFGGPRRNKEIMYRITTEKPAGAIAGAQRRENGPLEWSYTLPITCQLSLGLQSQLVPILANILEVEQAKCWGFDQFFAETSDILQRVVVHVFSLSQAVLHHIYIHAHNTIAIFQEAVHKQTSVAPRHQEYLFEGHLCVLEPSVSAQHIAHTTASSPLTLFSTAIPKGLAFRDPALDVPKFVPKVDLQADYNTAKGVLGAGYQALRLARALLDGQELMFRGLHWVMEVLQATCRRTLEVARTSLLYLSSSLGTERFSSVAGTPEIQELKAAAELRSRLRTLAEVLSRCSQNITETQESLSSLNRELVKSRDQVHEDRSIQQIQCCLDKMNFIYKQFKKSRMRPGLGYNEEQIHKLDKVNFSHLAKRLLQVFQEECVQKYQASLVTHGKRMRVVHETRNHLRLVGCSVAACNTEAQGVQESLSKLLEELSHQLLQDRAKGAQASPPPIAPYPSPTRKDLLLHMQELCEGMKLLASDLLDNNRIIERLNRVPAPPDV

[11] = biological target: T4, Inhibitor of nuclear factor kappa-B kinase subunit epsilon (Homo sapiens); details: at 1 µM
[12] = biological target: T5, Serine/threonine-protein kinase Nek1 (Homo sapiens) (UniProt Q96PY6); details: at 0.1 µM
T5 sequence (whole entry): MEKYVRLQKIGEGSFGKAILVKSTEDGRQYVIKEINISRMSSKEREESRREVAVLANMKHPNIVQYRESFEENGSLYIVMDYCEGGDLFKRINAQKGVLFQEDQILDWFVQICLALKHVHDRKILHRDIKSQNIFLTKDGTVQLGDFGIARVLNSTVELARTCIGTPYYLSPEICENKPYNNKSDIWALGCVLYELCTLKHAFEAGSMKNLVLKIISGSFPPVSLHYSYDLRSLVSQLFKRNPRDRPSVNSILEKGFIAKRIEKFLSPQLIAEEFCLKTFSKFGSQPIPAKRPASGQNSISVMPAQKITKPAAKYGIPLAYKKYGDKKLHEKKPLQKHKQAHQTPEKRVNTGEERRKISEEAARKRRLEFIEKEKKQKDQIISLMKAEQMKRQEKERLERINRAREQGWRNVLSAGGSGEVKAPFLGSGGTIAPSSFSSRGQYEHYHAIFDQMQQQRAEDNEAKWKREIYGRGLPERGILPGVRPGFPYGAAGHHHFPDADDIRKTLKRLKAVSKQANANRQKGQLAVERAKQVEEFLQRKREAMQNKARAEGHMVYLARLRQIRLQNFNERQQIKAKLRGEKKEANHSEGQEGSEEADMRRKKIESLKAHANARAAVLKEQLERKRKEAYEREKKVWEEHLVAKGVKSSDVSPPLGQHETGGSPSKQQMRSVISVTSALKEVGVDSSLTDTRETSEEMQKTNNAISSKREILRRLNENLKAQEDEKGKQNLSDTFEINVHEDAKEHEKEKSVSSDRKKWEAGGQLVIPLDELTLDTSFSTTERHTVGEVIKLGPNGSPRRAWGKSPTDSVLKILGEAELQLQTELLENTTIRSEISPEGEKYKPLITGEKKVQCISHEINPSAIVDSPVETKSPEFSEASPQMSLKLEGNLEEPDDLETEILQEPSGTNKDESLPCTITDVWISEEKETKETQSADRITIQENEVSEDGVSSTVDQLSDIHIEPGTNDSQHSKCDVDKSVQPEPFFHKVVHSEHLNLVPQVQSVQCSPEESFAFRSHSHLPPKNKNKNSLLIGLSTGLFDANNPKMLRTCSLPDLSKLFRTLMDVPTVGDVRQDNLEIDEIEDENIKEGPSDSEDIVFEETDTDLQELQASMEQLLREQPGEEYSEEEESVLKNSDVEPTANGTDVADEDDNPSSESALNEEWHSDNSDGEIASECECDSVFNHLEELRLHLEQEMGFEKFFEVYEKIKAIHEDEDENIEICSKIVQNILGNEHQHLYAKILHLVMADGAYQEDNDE

[13] = biological target: T5, Serine/threonine-protein kinase Nek1 (Homo sapiens); details: at 1 µM
[14] = biological target: T6, Serine/threonine-protein kinase Nek2 (Homo sapiens) (UniProt P51955); details: at 0.1 µM
T6 sequence (whole entry): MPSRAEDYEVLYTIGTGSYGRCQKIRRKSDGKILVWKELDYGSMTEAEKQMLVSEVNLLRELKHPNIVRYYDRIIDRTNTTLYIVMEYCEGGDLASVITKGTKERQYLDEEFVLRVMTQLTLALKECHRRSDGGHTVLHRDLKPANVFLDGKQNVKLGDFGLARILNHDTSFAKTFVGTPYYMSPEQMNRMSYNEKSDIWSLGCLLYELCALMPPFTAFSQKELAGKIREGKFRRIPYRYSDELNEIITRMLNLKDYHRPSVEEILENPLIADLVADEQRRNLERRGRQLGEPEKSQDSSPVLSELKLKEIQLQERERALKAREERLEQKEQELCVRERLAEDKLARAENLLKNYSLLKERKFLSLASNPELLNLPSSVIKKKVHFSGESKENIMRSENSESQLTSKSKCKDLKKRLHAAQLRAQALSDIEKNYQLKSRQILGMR

[15] = biological target: T6, Serine/threonine-protein kinase Nek2 (Homo sapiens); details: at 1 µM
[16] = biological target: Serine/threonine-protein kinase Nek6 (Homo sapiens) (UniProt Q9HC98); details: at 0.1 µM
Sequence of Serine/threonine-protein kinase Nek6 (Homo sapiens) (Q9HC98 whole entry): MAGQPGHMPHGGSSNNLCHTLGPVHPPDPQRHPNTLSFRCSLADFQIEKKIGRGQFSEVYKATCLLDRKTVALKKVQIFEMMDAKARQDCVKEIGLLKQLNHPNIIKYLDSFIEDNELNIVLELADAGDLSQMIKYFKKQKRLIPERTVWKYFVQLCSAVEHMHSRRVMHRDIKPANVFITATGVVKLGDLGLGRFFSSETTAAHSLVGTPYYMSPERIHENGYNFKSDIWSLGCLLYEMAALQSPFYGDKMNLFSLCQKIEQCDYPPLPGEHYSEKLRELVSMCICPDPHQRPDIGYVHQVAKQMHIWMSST

[17] = biological target: Serine/threonine-protein kinase Nek6 (Homo sapiens) (UniProt Q9HC98); details: at 1 µM
[18] = biological target: Serine/threonine-protein kinase Nek7 (Homo sapiens) (UniProt Q8TDX7); details: at 1 µM;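 also: reported values are mean inhibition of NEK7 from the GSK PKIS kinase screening panel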
Sequence of Serine/threonine-protein kinase Nek7 (Homo sapiens) (Q8TDX7 whole entry, looked up): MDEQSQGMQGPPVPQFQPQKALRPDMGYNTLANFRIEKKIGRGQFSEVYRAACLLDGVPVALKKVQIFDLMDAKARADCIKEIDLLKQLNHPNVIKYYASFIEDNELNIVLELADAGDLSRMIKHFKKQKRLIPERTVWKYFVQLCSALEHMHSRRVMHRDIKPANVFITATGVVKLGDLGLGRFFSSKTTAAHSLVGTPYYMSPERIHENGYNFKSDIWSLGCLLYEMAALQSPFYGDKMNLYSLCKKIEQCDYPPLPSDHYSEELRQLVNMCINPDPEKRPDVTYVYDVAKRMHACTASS

[19] = biological target: T7, Serine/threonine-protein kinase Nek9 (Homo sapiens) (UniProt Q8TD19); details: at 0.1 µM;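 also: reported value is the mean percent inhibition of NEK9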
T7 sequence (whole entry): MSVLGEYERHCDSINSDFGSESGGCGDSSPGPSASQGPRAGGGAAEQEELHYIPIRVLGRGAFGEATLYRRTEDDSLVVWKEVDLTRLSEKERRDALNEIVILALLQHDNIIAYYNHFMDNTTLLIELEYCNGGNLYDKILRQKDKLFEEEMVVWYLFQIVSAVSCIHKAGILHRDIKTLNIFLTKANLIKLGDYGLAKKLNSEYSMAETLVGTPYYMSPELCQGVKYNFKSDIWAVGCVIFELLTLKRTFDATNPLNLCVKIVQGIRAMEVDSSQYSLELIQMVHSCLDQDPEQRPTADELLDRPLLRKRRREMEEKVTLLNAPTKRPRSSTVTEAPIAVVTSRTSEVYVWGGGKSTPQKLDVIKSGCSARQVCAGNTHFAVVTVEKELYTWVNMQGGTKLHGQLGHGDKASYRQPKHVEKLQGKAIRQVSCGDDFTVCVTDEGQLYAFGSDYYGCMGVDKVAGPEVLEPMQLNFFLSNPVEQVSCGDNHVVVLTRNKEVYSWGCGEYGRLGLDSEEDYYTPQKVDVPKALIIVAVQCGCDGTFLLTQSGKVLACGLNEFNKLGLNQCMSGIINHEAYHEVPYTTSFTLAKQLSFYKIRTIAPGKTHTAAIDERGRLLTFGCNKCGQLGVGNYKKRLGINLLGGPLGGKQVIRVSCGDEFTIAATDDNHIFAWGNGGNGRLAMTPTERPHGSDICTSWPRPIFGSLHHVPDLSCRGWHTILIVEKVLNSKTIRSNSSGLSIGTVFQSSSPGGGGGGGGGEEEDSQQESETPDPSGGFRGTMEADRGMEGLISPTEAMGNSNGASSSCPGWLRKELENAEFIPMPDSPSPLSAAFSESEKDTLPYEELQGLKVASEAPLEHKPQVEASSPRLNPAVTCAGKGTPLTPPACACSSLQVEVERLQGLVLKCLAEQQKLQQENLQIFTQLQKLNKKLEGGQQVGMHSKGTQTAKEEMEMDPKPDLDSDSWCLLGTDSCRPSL

Sequence of Sphingosine kinase 1 (Homo sapiens) (Q9NYA1 whole entry): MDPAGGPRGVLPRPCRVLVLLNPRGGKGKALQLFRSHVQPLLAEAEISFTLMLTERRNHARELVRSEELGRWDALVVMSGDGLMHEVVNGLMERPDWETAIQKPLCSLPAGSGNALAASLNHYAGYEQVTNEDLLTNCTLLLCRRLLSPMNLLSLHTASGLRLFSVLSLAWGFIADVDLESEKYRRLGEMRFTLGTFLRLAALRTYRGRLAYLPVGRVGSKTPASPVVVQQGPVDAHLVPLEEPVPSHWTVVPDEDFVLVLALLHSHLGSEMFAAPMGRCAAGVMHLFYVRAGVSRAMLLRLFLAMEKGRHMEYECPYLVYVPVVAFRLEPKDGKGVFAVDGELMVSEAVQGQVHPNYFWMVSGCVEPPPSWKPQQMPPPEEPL

c1ccc(Oc2ccc(Nc3ncc(-c4ccccc4)o3)cc2)cc1
inhibition [1]: 0.89%
inhibition [2]: 3.77%
inhibition [3]: -0.07%
inhibition [4]: 3.77%
inhibition [5]: 5.82%
inhibition [6]: 5.9%
inhibition [7]: -0.96%
inhibition [8]: 1.69%
inhibition [9]: -1.75%
inhibition [10]: 1.29%
inhibition [11]: 3.43%
inhibition [12]: 0.18%
inhibition [13]: 1.89%
inhibition [14]: 1.83%
inhibition [15]: 1.51%
inhibition [16]: -0.2%
inhibition [17]: 0.96%
inhibition [18]: 1.97%
inhibition [19]: 0.25%
